In PubChem BioAssay (Tox21):
Where “and” joins values, the source holds several entries; their conditions need not be identical. Identical values can stand only once. Inconclusive results are not listed. Calls of active or inactive are those of the source. Calls follow the shape of the full dose curve.

assay: qHTS assay to identify small molecule antagonists of the sonic hedgehog signaling (Shh) pathway (AID 1259369); settings: NIH/3T3 Gli1-Luc reporter, Shh antagonist, luminescence 24 h; series mostly up to 92.4 µM; activity change, negative = inhibition: at the top concentration; also: nearly all actives have a fitted effect of over 45% in size
From the text: U.S. Tox21 Program National Center for Advancing Translational Sciences [NCATS] NIH Chemical Genomics Center [NCGC] U.S. Environmental Protection Agency [EPA] National Institutes of Environmental Health Sciences [NIEHS] National Toxicology Program [NTP] U.S. Food and Drug Administration [FDA] Tox21 Assay Overview: The sonic hedgehog (Shh) pathway is essential for normal embryonic development. Dysregulation of the Shh pathway can cause severe developmental defects in organs. Therefore chemicals that interfere with the pathway are potential developmental toxicants. A cell line designated 3T3Gli1-Luc (DMB/OARSA/CFSAN/FDA, Laurel, MD), a NIH/3T3 derived clone containing stably integrated Gli1-Luc reporter is used to detect chemical interference of the Shh pathway, by changes in the expression of the firefly Luc gene under the control of the Gli1 transcriptional response element. This cell line was used to screen Tox21 libraries for identifying and prioritizing the potential developmental toxicants that interfere Shh pathway. Conditioned medium-stimulated mode was used to screen for chemicals inhibiting Shh signaling.
Tox21 Assay Protocol Summary: 3T3 Gli1-Luc cells were dispensed at 2,000 per well in 5uL of culture medium into white solid bottom 1536-well plates (Greiner Bio-One, Monroe, NC) using a Multidrop Combi (Thermo Scientific, Waltham, MA) dispenser. The assay plates were incubated at 37 C and 5% CO2 for 4hr, and then 23nL of compounds dissolved in DMSO and positive control were transferred using a Pintool station (Wako, San Diego, CA). The compound transfer was followed by the addition of 1ul conditioned medium or assay buffer using two separate tips of Flying Reagent Dispenser (FRD, Aurora Discovery, San Diego, CA). The assay plates were incubated at 37C and 5% CO2 for 24hr. For luciferase read, 4uL of Amplite Luciferase reporter gene assay reagent (AAT Bioquest, Inc. Sunnyvale, CA) was added to each well of the assay plates using FRD and incubated at room temperature for 30min. The luminescence signal was measured using a ViewLux plate reader (Perkin Elmer, Shelton, CT).
% is scaled to controls: 0 for no effect and ±100 for the full control effect; potency is read from the fitted curve at half-maximal effect.

| SMILES | activity change, negative = inhibition | Potency |
| --- | --- | --- |
| CCCCN(CCCC)C(C(N)=O)c1ccc(OC)cc1 (stereo not given) | -18.2% [at 42.5 µM] (inactive) | – |
| CCC(C)COC(=O)CC(C)C (stereo not given) | -1.66% (inactive) | – |
| C=C(C)C(=O)OCCCCCCCCCCCCC | 8.99% (inactive) | – |
| O=C(/C=C/c1ccc(O)c(O)c1)O[C@@H]1C[C@@](OC(=O)/C=C/c2ccc(O)c(O)c2)(C(=O)O)C[C@@H](O)[C@@H]1O | 11.9% [at 42.5 µM] (inactive) | – |
| CCCCCCCCCI | -3.2% (inactive) | – |
| Cc1cc2c(OCC(CNC(C)(C)C)OC(=O)c3ccccc3)cccc2[nH]1 (stereo not given) | – | 8.41 µM (active) |
| CCC1NC(=O)c2cc(S(N)(=O)=O)c(Cl)cc2N1 (stereo not given) | 25.2% [at 42.5 µM] (inactive) | – |
| CCOC(=O)[C@H](CCc1ccccc1)N[C@@H](C)C(=O)N(CC(=O)O)C1Cc2ccccc2C1 | -1.74% [at 42.5 µM] (inactive) | – |
| COc1ccc(OC(=O)N(CC(=O)O)Cc2ccc(OCCc3nc(-c4ccccc4)oc3C)cc2)cc1 | -25.3% [at 42.5 µM] (inactive) | – |
| C[C@]1(Cn2ccnn2)[C@H](C(=O)O)N2C(=O)C[C@H]2S1(=O)=O | 26.1% [at 42.5 µM] (inactive) | – |
| O=c1c(O)c(-c2ccc(O)cc2)oc2cc(O)cc(O)c12 | – | 21.6 µM (active) and 26 µM (active) |
| C=CCc1ccccc1OCC(O)CNC(C)C (stereo not given) | -22.2% [at 42.5 µM] (inactive) | – |
| CC(=O)OCC[N+](C)(C)C | 13.5% [at 42.5 µM] (inactive) | – |
| Nc1nnc(-c2ccc([N+](=O)[O-])o2)o1 | 10.5% (inactive) | – |
| CN1CC(=O)N2[C@H](c3ccc4c(c3)OCO4)c3[nH]c4ccccc4c3C[C@@H]2C1=O | 21.4% [at 42.5 µM] (inactive) | – |
| Oc1cc2c(cc1O)[C@H]1c3ccc(O)c(O)c3OC[C@@]1(O)C2 | – | 17.4 µM (active) |
| COc1cc(N)c(Cl)cc1C(=O)NC1CCN(CCCOc2ccc(F)cc2)CC1OC (stereo not given) | – | 2.66 µM (active) |
| O=C1c2ccccc2C(=O)C1c1ccc(Br)cc1 | 43% [at 42.5 µM] (inactive) | – |
| Cc1cccc(O)c1N | – | 15.5 µM (active) |
| N#CCCN(CCO)CCO | 0.0398% (inactive) | – |

| SMILES | activity change, negative = inhibition | Potency |
| --- | --- | --- |
| O=C(CCCN1CC=C(n2c(=O)[nH]c3ccccc32)CC1)c1ccc(F)cc1 | -5.82% [at 42.5 µM] (inactive) | – |
| CCCCCCCCN | 13.4% (inactive) | – |
| Cc1ccccc1S | -1.02% [at 42.5 µM] (inactive) | – |
| Nc1ccc(N=Nc2ccccc2)c(N)c1 | -19.8% (inactive) | – |
| CCC=CC#N | 0.0972% (inactive) | – |
| COC(=O)c1nc(Cl)c(Cl)nc1N | – | 0.75 µM (active) |
| C[C@]12CC[C@@H]3c4ccc(O)cc4CC[C@H]3[C@@H]1CC[C@@H]2OC(=O)CCC1CCCC1 | – | 13.3 µM (active) |
| N#CCc1ccc(Cl)cc1Cl | -0.843% (inactive) | – |
| Nc1nc2ccc([N+](=O)[O-])cc2s1 | – | 48.6 µM (active) |
| CCCCCCC(C)(C)C(=O)O | -8.45% (inactive) | – |
| CC(=O)Oc1ccc([N+](=O)[O-])cc1CCl | -13.2% (inactive) | – |
| CCn1cc(C(=O)O)c(=O)c2cc(F)c(N3CCNCC3)cc21 | 12.3% [at 42.5 µM] (inactive) | – |
| CC[C@]1(O)C[C@H]2CN(CCc3c([nH]c4ccccc34)[C@@](C(=O)OC)(c3cc4c(cc3OC)N(C=O)[C@H]3[C@@](O)(C(=O)OC)[C@H](OC(C)=O)[C@]5(CC)C=CCN6CC[C@]43[C@@H]65)C2)C1 | – | 0.0266 µM (active) |
| CC(C)c1nc(CN(C)C(=O)N[C@H](C(=O)N[C@@H](Cc2ccccc2)C[C@H](O)[C@H](Cc2ccccc2)NC(=O)OCc2cncs2)C(C)C)cs1 | -16% [at 42.5 µM] (inactive) | – |
| NC(=O)c1ccncc1 | 13.1% (inactive) | – |
| O=[N+]([O-])c1cc(C2CCCCC2)c(O)c([N+](=O)[O-])c1 | – | 1.08 µM (active) |
| C=Cc1ccc(S(=O)(=O)O)cc1 | – | 61.1 µM (active) |
| c1ccc2sc(SN(C3CCCCC3)C3CCCCC3)nc2c1 | 11.9% (inactive) | – |
| COC(=O)CCS | 10.3% (inactive) | – |
| COc1ccccc1Oc1c(NS(=O)(=O)c2ccc(C(C)(C)C)cc2)nc(-c2ncccn2)nc1OCCO | – | 15 µM (active) |
